Structures are written as SMILES. Screen size: about 350,000 compounds; about 31,000 (8.9%) were called active. Where a call stands in place of a potency, no number is given. Roughly 15% stayed inconclusive and do not appear here. The sample holds actives, similar compounds and a random draw of the others, so the mix is not that of the screen. Calls follow the shape of the dose curve; as a rule, active = well fitted inhibition curve with a large enough effect; inconclusive = small, poorly fitted or top-dose-only effect; inactive = no such curve, though single readings can be large or run the other way. Some compounds were tested as several samples or in several runs, with calls that do not always agree.
Potency is read from the fitted curve at half-maximal effect.

For this test, the target named is Histone-lysine N-methyltransferase EHMT2 (Homo sapiens) (UniProt Q96KQ7). Nature of the test: qHTS Assay for Inhibitors of Histone Lysine Methyltransferase G9a. Also: nearly all actives have a fitted effect of over 75% in size. Particulars: G9a H3K9 monomethylation, AlphaScreen, 2 h; series mostly up to 59 µM. In short, it runs like this: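 AlphaScreen read-out: biotin-H3K9 peptide (500 nM) methylation by 20 nM enzyme with 20 uM SAM, 2 h at room temperature after 15 min compound preincubation; anti-monomethyl H3K9 antibody plus donor/acceptor beads, 10 min dark.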
Histone-lysine N-methyltransferase EHMT2 (Homo sapiens), sequence (Q96KQ7 913-1193 limits assumed): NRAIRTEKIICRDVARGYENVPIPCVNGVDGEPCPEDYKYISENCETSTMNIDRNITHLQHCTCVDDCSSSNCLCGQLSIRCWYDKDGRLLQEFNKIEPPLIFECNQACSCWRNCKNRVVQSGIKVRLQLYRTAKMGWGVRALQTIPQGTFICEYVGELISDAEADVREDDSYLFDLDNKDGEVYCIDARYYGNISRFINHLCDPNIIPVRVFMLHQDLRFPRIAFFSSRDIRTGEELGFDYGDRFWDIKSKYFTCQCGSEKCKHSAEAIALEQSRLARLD
In the case of `CN(CC(=O)NCc1ccncc1)S(=O)(=O)c1ccc(Br)cc1`, the Potency result is “inactive”.

As to `C/C=C/c1ccc(OCCCCN2CCC(C)CC2)c(OC)c1`, the Potency result is “inactive”.

For `COc1cc2c(cc1OC)C(C(=O)Nc1cc(C)c(OC)c(C)c1)CC(=O)N2` (stereo not drawn), the Potency entry is “inactive”.

As for `Cc1ccc(C(=O)Nc2nc(-c3ccccc3)ns2)cc1`, the Potency result is “inactive”.

For the compound `CCOc1ccc2nc(Nc3nc4ccc(NC(C)=O)cc4s3)sc2c1`, the Potency result is “inactive”.

Consider `CC(C)C(c1nnnn1C1CCCCC1)N1CCN(C(=O)c2ccco2)CC1` (stereo not drawn), for which the activity, negative = inhibition was 8.41% [at 102 µM] (inactive).

In the case of `CCN(CCCNC(=O)CSc1cc(=O)n(C)c2cc(Cl)ccc12)Cc1ccccc1`, the Potency entry is “inactive”.

On to `Cc1ccc(Cn2ccc(NC(=O)C3C4CCC(C4)C3C(=O)O)n2)cc1` (stereo not drawn), for which the Potency is 56.2 µM (active).

As for `O=c1oc2ccccc2cc1-c1csc(Nc2ccc(O)cc2)n1`, the Potency is 12.6 µM (active).

Consider `COCCCNC(=O)Cc1ccc(-n2c(C)nc3cccnc32)cc1`, for which the activity, negative = inhibition was 3.74% [at 102 µM] (inactive).

As for `O=C(c1cccc(Cl)c1)N1CCN(CCc2ccncc2)CC1`, the Potency result was “inactive”.

Take `COc1ccccc1-c1cc2nc(C)c(CCC(=O)O)c(C)n2n1`: the Potency entry was “inactive”.

As to `Cc1cc(C)c2oc(-c3cccc(NC(=O)c4cccc(F)c4)c3C)nc2c1`, the Potency entry is “inactive”.

As for `CSc1ccc(C2c3c(oc4ccccc4c3=O)C(=O)N2CCCN2CCOCC2)cc1` (stereo not drawn), the Potency result was “inactive”.

`COc1cc(NC(=O)c2nc3ccccc3nc2C)cc(OC)c1OC`: the Potency entry is “inactive”.

Take `N#Cc1nc(Cc2cccc3ccccc23)oc1NCc1ccc2c(c1)OCO2`: the Potency is 10 µM (active).

With `COc1ccc(C2NC(=O)N(C)C(C)=C2[N+](=O)[O-])cc1` (stereo not drawn), the Potency result is “inactive”.

For the compound `CC1=C(C(N)=O)C(c2ccc(Br)cc2)n2ncnc2N1` (stereo not drawn), the Potency result is “inactive”.

Turning to `Cc1nn(CC(=O)NC2CCCCC2)c(=O)c2cccn12`, the activity, negative = inhibition was 14.9% [at 102 µM] (inactive).

Regarding `C/C(=N\N)c1c(-c2ccccc2)c2cc(Br)ccc2[nH]c1=O`, the activity, negative = inhibition is 0.552% [at 102 µM] (inactive).

Take `C/C(=N\NC(=O)CC(C)C)c1c(C(F)(F)F)[nH]n(-c2nc3ccccc3s2)c1=O`: the Potency entry was “inactive”.

`Cc1ccc(-n2cnc3cc(C(=O)NCCC4=CCCCC4)ccc32)cc1Cl`: the Potency result is “inactive”.

In the case of `CCOC(=O)c1ccc(NC(=O)CSc2nc3c([nH]c4ccccc43)c(=O)n2C)cc1`, the Potency result was “inactive”.

As for `COc1cc(C(=S)NC2CCCCC2)ccc1O`, the Potency is 35.5 µM (active).

Regarding `Cc1cc(Br)ccc1NC(=O)Cn1cnc2sc(C)c(S(=O)(=O)N3CCN(C)CC3)c2c1=O`, the Potency result was “inactive”.

For `CC(C)(C)NCC(O)COc1cccc2[nH]c(=O)[nH]c12` (stereo not drawn), the Potency was 1.12 µM (active) and the activity, negative = inhibition was 21.7% [at 12.7 µM] (inactive).

Turning to `O=C(NN1C(=O)C2C3C=CC(C4CC34)C2C1=O)c1ccc(Cl)cc1` (stereo not drawn), the activity, negative = inhibition is 7.55% [at 102 µM] (inactive).

For the compound `COc1ccccc1CN1CCC(CNC(=O)c2cnn(-c3ccccc3Cl)c2C2CCN(C(=O)OC(C)(C)C)CC2)CC1`, the Potency result was “inactive”.

For the compound `COc1cc(C2NC(=O)NC(c3ccccc3)=C2C(C)=O)c(Br)cc1OCC(N)=O` (stereo not drawn), the Potency result is “inactive”.

Regarding `Cc1ccc(-n2nc(-c3ccco3)cc2C(=O)NCc2cccnc2)cc1`, the Potency was 2.51 µM (active).

In the case of `CCOc1cc(C(=O)NCCc2csc3nc(-c4ccc(C)cc4)nn23)cc(OCC)c1OCC`, the Potency result is “inactive”.

As to `COCCn1c(C)cc(C(=O)COC(=O)CNC(=O)c2ccco2)c1C`, the Potency result is “inactive”.

Consider `CCOc1ccc(-c2nonc2NC(=O)c2oc3ccc(CC)cc3c2C)cc1`, for which the Potency result was “inactive”.

As to `CCCc1cc(=O)oc2cc(OCC(=O)Nc3ccc(CN4CCOCC4)cc3)c(Cl)cc12`, the activity, negative = inhibition was 3.1% [at 0.501 µM] (inactive).

For the compound `CSc1nc(Nc2ccc(F)cc2)cc(-c2ccccc2)n1`, the Potency entry was “inactive”.

For the compound `C=C(C)CNC(=S)N/N=C/c1ccccc1OCC(=O)O`, the Potency is 11.2 µM (active).

With `CCCc1cc(=O)[nH]c2nnc(SCC(=O)Nc3nnc(SCC)s3)n12`, the activity, negative = inhibition was -30.1% [at 102 µM] (inactive).

`CC(=O)Nc1ccc(S(=O)(=O)N2CCCC2C(=O)O)cc1` (stereo not drawn): the Potency entry was “inactive”.

As for `CCOc1cccc(-c2nn3c(-c4ccccn4)nnc3s2)c1`, the Potency entry was “inactive”.

On to `Cc1ccc2oc3c(c(=O)c2c1)C(c1ccc(O)cc1)N(Cc1ccc2c(c1)OCO2)C3=O` (stereo not drawn), for which the Potency result was “inactive”.

In the case of `COc1ccccc1NC(=O)c1sc2nc(C)c(C(=O)Nc3ccc(Cl)cc3)c(-c3ccc(Br)cc3)c2c1N`, the Potency result was “inactive”.

Take `Cc1ccc(NC(=O)c2sc3nc(N)c(C#N)cc3c2N)cc1`: the Potency is 7.94 µM (active).

With `C=CCOc1ccc(/C=N/NC(=O)C(C)Sc2ccccn2)cc1OCC` (stereo not drawn), the Potency result was “inactive”.

For the compound `CC(C(=O)N1CCc2ccccc21)N(C)CC(=O)Nc1ccc(F)cc1` (stereo not drawn), the activity, negative = inhibition was 13.8% [at 12.7 µM] (inactive).

For the compound `CCCN(CCC)C(=O)Cn1c(=O)n(-c2ccc(Cl)cc2)c(=O)c2c3c(sc21)CCCCC3`, the Potency entry is “inactive”.

Take `COc1cc(/C=N/O)cc(Br)c1OS(=O)(=O)c1ccc(C)cc1`: the Potency result is “inactive”.

With `Cc1cccc(NC(=O)C2CCN(S(=O)(=O)c3c(C)noc3/C=C/c3ccco3)CC2)c1`, the Potency entry is “inactive”.

Take `CCC(NC(=O)c1cc(COc2ccc(F)c(F)c2)on1)c1ccncc1` (stereo not drawn): the activity, negative = inhibition was 13.4% [at 12.7 µM] (inactive).

Consider `C=CCC1(C#N)C(=S)NC(C)=C(C(=O)OCC)C1c1ccccc1` (stereo not drawn), for which the Potency result was “inactive”.

With `Cc1cccc(N2CCN(C(=O)c3cnc(N4CCCC4)nc3C)CC2)c1C`, the activity, negative = inhibition was 5.62% [at 12.7 µM] (inactive).

In the case of `CC(=O)N1CCc2c(sc(NC(=O)CCS(=O)(=O)c3ccccc3)c2C#N)C1`, the Potency entry is “inactive”.

Consider `CCOCCCNC(=O)c1ccc2nc(CCc3ccccc3)oc2c1`, for which the Potency result was “inactive”.

As for `Cc1ccc(S(=O)(=O)c2cn(Cc3ccccc3)c3cc(N4CCCC4)c(F)cc3c2=O)c(C)c1`, the Potency result is “inactive”.

`O=C(c1ccccc1)c1cc(-c2ccccn2)c(N2CCOCC2)s1`: the Potency entry is “inactive”.

`Cc1nn(CC(=O)Nc2nc3ccccc3s2)c(C)c1[N+](=O)[O-]`: the activity, negative = inhibition is 11.1% [at 0.501 µM] (inactive).

As for `CCCn1c2ccccc2c2cnn(CC(=O)NCCCOC(C)C)c(=O)c21`, the Potency entry was “inactive”.

In the case of `CC1CCCC(NC(=O)CSc2nccn2C)C1C` (stereo not drawn), the Potency was 15.8 µM (active).

On to `CCOC(=O)C1CCN(c2ncnc3c2c(-c2ccccc2)cn3-c2cccc(C)c2)CC1`, for which the Potency result is “inactive”.

As to `Brc1ccc(-c2nnc(-c3ccccc3)o2)o1`, the Potency result was “inactive”.

Regarding `Cc1cc(C)c2oc(C(=O)Nc3ccc(S(=O)(=O)N4CCCCCC4)cc3)cc(=O)c2c1`, the Potency entry is “inactive”.

With `CCc1ccc(Nc2nnc(SCC(=O)c3ccc4c(c3)NC(=O)CO4)s2)cc1`, the Potency is 15.8 µM (active).

As to `O=C(NC1CCCCCC1)c1cccnc1Sc1ccc(Cl)cc1`, the Potency result was “inactive”.

Source of the values: PubChem BioAssay AID504332 (National Center for Advancing Translational Sciences (NCATS), 2011).
